From PubChem BioAssay AID603 (National Center for Advancing Translational Sciences (NCATS), 2007) come the findings set out here.

Among all 71,000 compounds or so, about 180 (0.25%) were called active. Many of the other results were omitted from the sample, so actives are more common in it than they were. Values without a mark were called inactive. The call rests on the fitted dose curve; in most records, active means well fitted curve in the direction sought with a large enough effect; inconclusive means small, poorly fitted or top-dose-only effect; inactive means flat fitted curve, though single readings scatter.
On the % scale 0 is the no-effect control and ±100 the full control effect.

For this assay, the system named is DNA polymerase III holoenzyme (E. coli). Nature of the assay: qHTS Assay for Inhibitors of DNA Polymerase III Holoenzyme System. Particulars: reconstituted DNA polymerase III holoenzyme replication, biochemical; series mostly up to 57.1 µM; activity change, negative = inhibition: at the top concentration. The protocol: NIH Molecular Libraries Screening Centers Network [MLSCN]
NIH Chemical Genomics Center [NCGC]
Assay Provider: Charles McHenry, University of Colorado
E. coli DNA polymerase III holoenzyme complex was assayed for DNA production by fluorescent detection of the double-stranded DNA product with PicoGreen dye. The holoenzyme complex was reconstituted from the following purified protein components: DNA Polymerase III, beta subunit processivity factor, SSB single-stranded DNA binding protein, and Primase. Single-stranded, circular M13Gori was used as a substrate with dNTPs and NTPs also supplied to the substrate reagent. Compounds from the NCGC collection were incubated with the holoenzyme mixture for 15 min at room temperature to allow binding to occur, and then the reaction was started by the addition of substrate. After 30 min incubation at room temperature, PicoGreen solution containing EDTA was added to stop the reaction and to visualize the double-stranded DNA produced. Reaction progress was measured in a ViewLux CCD imager in fluorescence intensity mode by using 480 nm excitation and 540 nm emission filter set.
NCGC Assay Protocol Summary:
Buffer. 50 mM Hepes-KOH, pH 7.5, 5 % Glycerol, 0.02% NP40, 30 mM potassium;
glutamate, 1.5 mM Magnesium Acetate, 16 uM TCEP.
Buffer in columns 3 and 4 as negative control (no enzyme).
Substrate solution: 5 uM each dATP, dGTP, dCTP and TTP, 50 uM each GTP, CTP, UTP and 200 uM ATP, 1.4 nM M13gori (final concentrations).
Enzyme: 154 nM SSB, 2 nM Primase, 1 nM Beta, 0.35 nM Pol III (final concentrations).
PicoGreen/EDTA: 10 mM Tris-HCl, 10 mM EDTA, 5 uM PicoGreen (final concentrations).
Control titration: ChemBridge 5805060 (from 10 mM, then 1:2, in duplicate) was pin-transferred to upper half of column 2.
Three uL of holoenzyme mixture were dispensed to 1536-well Greiner black solid bottom plates. Compounds and controls (23 nL) were transferred via Kalypsys PinTool. The plates were incubated for 15 min at room temperature, and then 1 uL of substrate solution was added to start the reaction. After room temperature incubation for 35 minutes, 1 uL of PicoGreen solution was added to each well and the plates were read 480 nm excitation and 540 nm emission using ViewLux (Perkin-Elmer) High-throughput CCD imager and fluorescence protocol settings.
Keywords: NIH Roadmap, MLSCN, MLI, MLSMR, qHTS, NCGC, DNA Polymerase III, DNAPol3, DNAPoly3, DNA replication targets
(In general: Quantitative high-throughput screening tests each substance at several concentrations.)
For `CC1COC2C(O1)N(S(C)(=O)=O)CCN2S(C)(=O)=O` (stereo not drawn), the “activity change, negative = inhibition” value is -5.1%.
Same read-out and setting: as for `O=C(CN1CCOc2ccccc21)N1CCC(Cc2ccccc2)CC1`, the figure is 0.5%.
Same read-out and setting: under `COc1cccc(NC(=O)Cn2cnc3sc(C)c(S(=O)(=O)N4CCN(C)CC4)c3c2=O)c1` stands -5.3%; under `CCC1Oc2ccc(Cl)cc2N(CC(=O)O)C1=O` (stereo not drawn), -1.1%.
For `CC(=O)NC(C)c1nc2ccccc2n1Cc1ccccc1F` (stereo not drawn), the “activity change, negative = inhibition” value was -0.1%.
On the same count and under the same terms, as for `COC(=O)[C@@]1(Cc2ccc(F)cc2)[C@H]2c3cc(C(=O)N(C)C)n(CCc4c[nH]c5ccc(OC)cc45)c3C[C@H]2CN1C(=O)c1ccccc1`, the figure is -11%; as for `CCN(CC(=O)NCc1cccs1)c1nnnn1-c1ccccc1`, -8.3%.
`c1cncc(-c2nc(N3CCNCC3)c3ccccc3n2)c1`: the “activity change, negative = inhibition” value is -8.1%.
For `O=C(O)c1c(Br)c(Br)c(Br)c(Br)c1C1c2ccc(O)cc2Oc2cc(O)ccc21`, the Potency was 0.0251 µM (active).
With `COc1ccc(S(=O)(=O)Nc2ccc3c(c2)OCO3)cc1Cl`, the “activity change, negative = inhibition” value was -1.3%.
Still for that read-out and setting: as for `Cc1ccc(S(=O)(=O)Nc2ccccc2CNc2c(C)n(C)n(-c3ccccc3)c2=O)cc1`, the figure is -1.6%; as for `FC(F)(F)c1ccccc1-c1nc(-n2ccnc2)c2ccccc2n1`, -4.4%; as for `COc1ccc2oc(=O)c(C(=O)O)cc2c1`, 0.4%.
Regarding `CCN1CCCC1CNC(=O)c1cc2c(=O)n(C)c3ccccc3c2n1C` (stereo not drawn), the Potency is 25.1 µM (active).
With `CCCCNC(=O)CSc1nnc(-c2ccco2)n1C`, the “activity change, negative = inhibition” value was 8.1%.
Regarding `O=C(c1ccc(O)cc1)c1ccc(C(=O)O)c(C(=O)O)c1`, the “activity change, negative = inhibition” value is -2.9%.
The same measure, in the same setting: under `O=C(Cn1nnc(-c2ccc3c(c2)OCO3)n1)NCc1ccco1` stands -4%; under `CC(C)(C)[Si](OCC[C@@H]1C[C@@]1(C)[C@@H](NP(=O)(c1ccccc1)c1ccccc1)c1ccccc1)(c1ccccc1)c1ccccc1`, 2.2%; under `N#Cc1cccc(-c2ccc3ncnc(NCc4cccs4)c3c2)c1`, -0.5%.
On to `Cc1noc(C)c1-c1nccc(N2CCOCC2)n1`, for which the “activity change, negative = inhibition” value is -4.8%.
As for `Cc1nc2cnc(N3CCN(C)CC3)nc2n(C[C@H]2CCCO2)c1=O`, the “activity change, negative = inhibition” value was -13.3%.
Consider `Cc1c(-c2nn(C)c(=O)c3ccccc23)oc2ccc(F)cc2c1=O`, for which the “activity change, negative = inhibition” value was -0.7%.
Still for that read-out and setting: as for `CSc1ccc(S(=O)(=O)NCc2ccc(Cl)cc2)cc1`, the figure is 2.9%; as for `COCCn1c(=O)c(CCc2ccccc2)nc2cncnc21`, -7.4%; as for `Cc1cc(NC(=O)COc2ccc(Cl)cc2Cl)n(CCC#N)n1`, -3.1%.
Turning to `O=C(NCc1ccccn1)c1ccc2nc(-c3ccco3)c(-c3ccco3)nc2c1`, the Potency was 3.98 µM (active).
Regarding `Cc1c(NC(=O)C(C)OC(=O)c2cc3c4ccccc4n(C)c3s2)c(=O)n(-c2ccccc2)n1C` (stereo not drawn), the “activity change, negative = inhibition” value is -9%.
Turning to `CCN(CC)CCNC(=O)Cn1cnc2sc(C)c(S(=O)(=O)N3CCOCC3)c2c1=O`, the “activity change, negative = inhibition” value is 7.1%.
Still for that read-out and setting: as for `O=C(OCC(COC(=O)c1ccccc1)(COC(=O)c1ccccc1)COC(=O)c1ccccc1)c1ccccc1`, the figure is 0.5%.
As to `CCOC(=O)N1CCN(C(=O)COc2ccc(Br)cc2)CC1`, the activity change, negative = inhibition is 0.2% [at 11.4 µM].
Regarding `Oc1ccc(O)c2c(O)cccc12`, the Potency was 15.8 µM (active).
As for `O=C1N(Cc2ccc3c(c2)OCO3)c2ccccc2C1(O)c1c[nH]c2ccccc12` (stereo not drawn), the “activity change, negative = inhibition” value was 5.2%.
On to `CN(C)CCCNC(=O)c1ccc2[nH]c3ccccc3c2c1`, for which the “activity change, negative = inhibition” value is -5.1%.
The same measure, in the same setting: under `CC(=O)Oc1cccc(N2C(=O)C3CC=C(Cl)CC3C2=O)c1` (stereo not drawn) stands “inactive”.
For `CCCCCCc1ccc(O)cc1O`, the “activity change, negative = inhibition” value is 0.2%.
With `O=C(Nc1ccn(Cc2ccc(F)cc2)n1)c1ccncc1`, the “activity change, negative = inhibition” value was 2.3%.
Still for that read-out and setting: under `CCOc1cc(-c2nc3cc(C)ccn3c2NCC2CCCO2)ccc1O` (stereo not drawn) stands -6.1%; under `CN1C(=O)CC(N2CCN(c3ccccn3)CC2)C1=O` (stereo not drawn), 4.6%.
For the molecule `CC1(C)S[C@@H]2[C@@H](NC(=O)[C@@H](N)c3ccccc3)C(=O)N2[C@H]1C(=O)O`, the “activity change, negative = inhibition” value is -5.3%.
Still for that read-out and setting: under `O=C1CC(c2ccccc2)C(=O)N1c1cccc(O)c1` (stereo not drawn) stands -3.8%.
For the molecule `COc1ccc(C(=O)N2CCC3(CC2)CCN(c2ccccn2)CC3)cc1`, the “activity change, negative = inhibition” value was -5.7%.
Still for that read-out and setting: as for `CCOC(=O)c1nnn(CC(=O)Nc2cccc(F)c2)c1C(=O)OCC`, the figure is -1%; as for `O=S(=O)(/C=C/c1ccccc1)NCCc1ccccn1`, -1%; as for `CN(C)CCCn1c2ccccc2c2cnccc21`, -9.9% [at 11.4 µM].
The same measure, in the same setting: under `Cc1ccnc(N)c1` stands -0.2%; under `CCc1nnc(NS(=O)(=O)c2ccc(NS(=O)(=O)c3ccccc3)cc2)s1`, -14.1%.
Same read-out and setting: as for `COc1ccc(OC)c(CN2C(=O)CCC2(C)C(=O)NC2CCCCCC2)c1` (stereo not drawn), the figure is -4.8%; as for `O=S(=O)(c1cccc(S(=O)(=O)N2CCC(n3nnc4ccccc43)CC2)c1)N1CCCCC1`, -5.3%; as for `CCCn1c(C)nc2c(NCCCCN(CC)CC)nc(C)nc21`, -1.5%.
Take `CCCC(=O)Nc1c(O)c2ccccc2[nH]c1=O`: the “activity change, negative = inhibition” value was 1.8%.
Regarding `CCOc1ccc(-c2nnc3ccc(SC)nn23)cc1`, the “activity change, negative = inhibition” value was -4.6%.
In the case of `COc1ccccc1N1CCN(C(=O)Cn2nnc(-c3cccs3)n2)CC1`, the “activity change, negative = inhibition” value is -2.6%.
Take `c1ccc(Nc2n[nH]nc2-c2ccccc2)cc1`: the “activity change, negative = inhibition” value was -5.3%.
